# Measurements as given in paper PMC5540273 (PLoS ONE, 2017).
# Columns and labels:
# Conditions in all cases: concentration: 1 μM, replicates: in singlicate; n = 1
# TRKC = tested on: T1, TRKC
# T1 construct: gene NTRK3
# TRPM6 = tested on: TRPM6
# TSSK1B = tested on: TSSK1B
# TSSK3 = tested on: TSSK3
# TTK = tested on: TTK
# TXK = tested on: TXK
# [1] = tested on: TYK2(JH1domain-catalytic)
# [2] = tested on: TYK2(JH2domain-pseudokinase)
# TYRO3 = tested on: TYRO3
# ULK1 = tested on: ULK1
# 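Further: KINOMEscan kinase panel screen.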
Compound,%Inh (TRKC) [%],%Inh (TRPM6) [%],%Inh (TSSK1B) [%],%Inh (TSSK3) [%],%Inh (TTK) [%],%Inh (TXK) [%],%Inh [1] [%],%Inh [2] [%],%Inh (TYRO3) [%],%Inh (ULK1) [%]
Fc1ccc(Nc2nccc(-c3c(-c4ccc(Cl)cc4)nn4ncccc34)n2)cc1F [GW829058],35,20,0,33,8,19,20,40,8,45
NC(=O)c1sc(-n2cnc3ccccc32)cc1OCc1ccccc1F [GSK1024306],16,0,0,20,12,0,13,28,0,0
O=C(Nc1ccccc1F)NC1CCN(c2ccnc(Nc3ccc(F)cc3)n2)C1 (centres unmarked) [GSK1379722],22,0,12,31,7,16,23,20,0,0
CC(C)(C)OC(=O)NC1CCCN(c2cc(-c3ccc4c(N)n[nH]c4c3)nc(N)n2)C1 (centres unmarked) [GSK2286096],0,39,0,96.5,0,0,66,0,0,1
CCC(CC)(CC)n1cnc2c(N)ncnc21 [SKF-97620],37,58,0,3,0,0,21,41,12,31
